HT1080 IDH1KD tx: kills HT-1080 cells with IDH1 knockdown | HT-1080 IDH1 knockdown viability, ATP luminescence, 48 h | Potency, µM (series often up to 46.1 µM), inactives show at the top dose activity, negative = toxicity, hits mostly cytotoxic | hit rate 2% among 360,000;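 also: potency is read from the fitted curve at half-maximal effect; 0% = DMSO wells and -100% = cell-free medium wells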
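Cytotoxicity counter-line: IDH1KD HT-1080, 48 h, CellTiter-Glo. Curves classed by r2, magnitude and activity.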
HT1080-NT tox: kills 2HG-producing HT-1080-NT fibrosarcoma cells | HT-1080-NT fibrosarcoma viability, CellTiter-Glo ATP luminescence, 48 h | Potency, µM (doses to about 46.1 µM), for the others: top-dose activity, negative = less viability, usual class: cytotoxic | hit rate 1.6% among 360,000;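 also: NT is the 2HG producing partner of a matched IDH1 knockdown line; potency is read from the fitted curve at half-maximal effect; 0% = DMSO-treated cells and -100% = media-only wells without cells; nearly all actives have a fitted effect of over 55% in size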
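A 48-hour cytotoxicity screen used HT-1080-NT cells plated 2 hours before compound delivery. ATP-based CellTiter-Glo luminescence measured viability, normalized to DMSO and no-cell controls.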
IL1B secr inh: inhibitors of inflammasome signaling (IL-1 beta secretion) | THP-1 LPS/ATP IL-1B secretion, AlphaLISA, 16 h; active compounds read low | activity change, % at 57.5 µM | hit rate 4.7% among 360,000; in the data active = activity change below about -50%; inconclusive = mostly about -30% to -49%
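Secreted IL-1B measured by AlphaLISA bead assay after 16 h compound exposure of THP-1 cells; compounds (final up to 57.5 uM) added 1 h before LPS (250 ng/mL) and ATP (1.25 mM) stimulation; lower signal means less secretion.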
DT40 TDP1 no CPT: qHTS for Inhibitors of human tyrosyl-DNA phosphodiesterase 1 (TDP1): qHTS in cells in absence of CPT | DT40 Tdp1-/- hTDP1 cells, no CPT, ATP luminescence, 48 h | Potency, µM (doses to about 46.2 µM), for inactives: top-dose activity change, negative = growth inhibition, hits mostly inhibitors | hit rate 15% among 420,000 | AID 686978, 2013; also: potency is read from the fitted curve at half-maximal effect; nearly all actives have a fitted effect of over 55% in size
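Cells were dispensed at 400 per well, compounds added by pin tool, plates incubated ≥48 hr at 37 °C, then CellTiter-Glo added for 30 min at room temperature before luminescence reading. Line: DT40 Tdp1-/- complemented with hTDP1; camptothecin omitted.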
DT40 TDP1 CPT: growth inhibition of DT40 Tdp1-/-;hTDP1 cells with camptothecin (screen for TDP1 inhibitors); chicken DT40 Tdp1-/-;hTDP1 cells + 20 nM CPT, ATP luminescence, 48 h; Potency, µM (highest dose often 46.2 µM), for the others: top-dose activity change, negative = growth inhibition, usual class: inhibitors; hit rate 12% among 420,000; AID 686979; also: potency is read from the fitted curve at half-maximal effect; nearly all actives have a fitted effect of over 55% in size
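Cell growth measured by CellTiter-Glo luminescence after a minimum 48 h, 37 C compound exposure with 20 nM CPT in Tdp1-knockout DT40 cells stably expressing hTDP1, seeded 400/well; qHTS titration format.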
The depositor's hits bear a star; ? = inconclusive; . = not tested or not shown. Only some compounds are listed: those with a hit (about 19% of all), similar ones and a draw of the others. Unless noted, calls follow the shape of the dose curve; as a rule, active = well fitted curve in the direction sought with a large enough effect; inconclusive = small, poorly fitted or top-dose-only effect, or another doubt; inactive = no such curve, though single readings can be large; an effect the other way counts as inactive or inconclusive. Unless noted, % is scaled to controls: 0 for no effect and ±100 for the full control effect.

SMILES	HT1080 IDH1KD tx	HT1080-NT tox	IL1B secr inh	DT40 TDP1 no CPT	DT40 TDP1 CPT
Cc1cccc(N2CCN(C(=O)Cn3ccc4ccccc4c3=O)CC2)c1C	?	-15%	-7	?	13µM*
Nc1ccn(C2OC(CO)C(O)C2F)c(=O)n1 (configuration not stated)	-4%	-1%	13	2.1µM*	1.3µM*
COCCN=c1scc(-c2cc(OC)ccc2OC)n1/N=C/c1c[nH]c2ccccc12	?	?	-50*	?	?
CN(C)C(=O)c1ccc(SC(=S)NCc2ccccc2)cc1	1%	?	?	5.8µM*	5.8µM*
O=[N+]([O-])c1cccc(N(CC(O)CN2CCCCC2)S(=O)(=O)c2ccccc2)c1 (configuration not stated)	-4%	-4%	?	-7%	0%
CN1CCN(C(=O)CN2C(=O)NC(C)(c3ccc4ccccc4c3)C2=O)CC1 (configuration not stated)	3%	0%	0	-2%	-4%
Cc1ccc(C(=O)Nc2cccc(C(O)c3ccccc3)c2)cc1 (configuration not stated)	-10%	-7%	-51*	?	-26%
Cn1nnnc1SCC(=O)N1c2ccccc2Sc2ccc(Cl)cc21	0%	-5%	-8	21µM*	?
NCCc1c(-c2ccccc2)n(-c2ccccc2)c2ccccc12	21µM*	15µM*	-97*	?	?
Cn1c(=O)cc(OCC(=O)NCCCN2CCN(c3cccc(Cl)c3)CC2)c2ccccc21	-15%	-1%	-18	16µM*	?
COc1ccc(NC(=O)C(C)N2C(=O)c3ccccc3S2(=O)=O)c(OC)c1 (configuration not stated)	-9%	-3%	1	-15%	-1%
CC1CC[C@@]2(OC1)OC1CC3C4CC=C5CC(O)CC[C@@]5(C)C4CC[C@]3(C)C1C2C (some centres not stated)	.	.	.	5%	-5%
CC1(C(=O)Nc2cnc3ccccc3c2)CCN1Cc1ccccc1OC(F)F (configuration not stated)	?	?	.	16µM*	23µM*
CCCCNc1c(-c2ccc(SC(C)CC)c(OC)c2)nc2ccc(Cl)cn12 (configuration not stated)	0%	6%	-68*	21µM*	26µM*
O=S(=O)(c1ccccc1)N1CCN=C1SCc1ccccc1Cl	2%	-16%	20	?	?
Cc1cc(C)cc(NC(=O)CSc2nc3c(c(=O)n2C)SC(C)C3)c1 (configuration not stated)	-13%	-20%	8	-22%	-28%
Cc1cccc(Cc2c(C)nc3c(C(=O)N4CCN(Cc5ccc6c(c5)OCO6)CC4)cnn3c2C)c1	-23%	?	-27	?	?
CCCc1nc2ccccc2n1CCc1ccccc1	1%	-7%	-6	21µM*	29µM*
COc1ccc([C@H]2/C=C\CN(C(=O)[C@H](Cc3ccccc3)NC(=O)OCC3c4ccccc4-c4ccccc43)CC(=O)N2Cc2ccc(F)cc2)cc1	-2%	-11%	-26	?	21µM*
Cc1cc(C)n(-c2ccc(C(=O)OCC(=O)Nc3ccc(S(=O)(=O)N4CCCCC4)cc3)cc2)n1	1%	0%	-12	?	23µM*
Cc1cc(=O)[nH]c(N/N=C/c2ccc(Cl)c([N+](=O)[O-])c2)n1	27%	?	6	-29%	?
COC(=O)c1ccccc1S(=O)(=O)Oc1ccc(-c2ccc(C(=O)O)cc2)cc1	-19%	-9%	-99*	-2%	3%
COc1ccc(S(=O)(=O)N2CCN(c3nc(-c4cccnc4)nc4ccccc34)CC2)cc1	-23%	-17%	-22	8.2µM*	18µM*
CCCN(CCC)C(=S)NC(=O)c1ccc(-c2ccccc2)cc1	?	?	9	?	?
COCCn1c(Cc2ccccc2)nnc1SCC(=O)NC(C)C	7%	9%	2	-14%	-6%
SMILES	HT1080 IDH1KD tx	HT1080-NT tox	IL1B secr inh	DT40 TDP1 no CPT	DT40 TDP1 CPT
CCCCC[C@@H](C)N1C[C@@H](COCc2ccccc2)Oc2cc(N3CCC[C@H]3CO)ccc2S1(=O)=O	?	?	0	?	?
Cn1ccc2c(N3CCCC3)cc3c(c21)C1CCC3C1 (configuration not stated)	-22%	-15%	13	15µM*	21µM*
CCOC(=O)C1CCCN(Cc2ccc(O)c(OC)c2)C1 (configuration not stated)	-15%	-3%	5	-2%	-10%
COc1ccc(/C=C/C(=O)Nc2ccc(N3CCOCC3)cc2)cc1	-10%	10%	10	?	5%
CCc1ccccc1N1CC(c2nc3ccccc3n2CCOc2ccc(Cl)c(C)c2)CC1=O (configuration not stated)	.	.	.	21µM*	10µM*
Cc1ccc(CNc2ccc(S(=O)(=O)N3CCOCC3)cc2[N+](=O)[O-])cc1	-8%	0%	1	?	?
O=C(OCc1cccc(F)c1)c1ccc2c(c1)-c1ccccc1C2=O	12%	0%	0	?	?
CCn1cc(S(=O)(=O)Nc2cc(C)ccc2F)cn1	9%	6%	5	10%	1%
COc1ccc(CNC(=O)COC(=O)c2ccc(S(=O)(=O)N3CCCCC3)cc2)cc1	1%	-5%	6	-21%	2%
Cc1ccc(NC(=O)CCc2nnc3ccc(NCc4ccco4)nn23)cc1	-8%	-2%	21	?	?
Cc1nc2nc(SCc3c(F)cccc3Cl)nn2c(C)c1Cc1ccccc1	.	.	.	8.2µM*	13µM*
O=C(c1ccoc1)N1CCC2(CC1)Oc1ccc(F)cc1C(=O)C21CC(c2ccccc2)=NO1 (configuration not stated)	-8%	-6%	-20	?	?
Cc1cccc(C(=O)Nc2cccc(-c3cnc4ccccc4n3)c2)c1	12%	15%	20	?	?
O=C(NCc1ccncc1)C(=O)Nc1nc(C23CC4CC(CC(C4)C2)C3)cs1	-8%	0%	0	21µM*	21µM*
COc1cc(CN2CCCC(C(=O)c3ccc(C(C)(C)C)cc3)C2)cc(OC)c1O (configuration not stated)	?	?	-79*	?	?
CCCc1nnc(NC(=O)C2CCCO2)s1 (configuration not stated)	7%	5%	15	-1%	6%
Nc1nonc1-c1nc2ccccc2n1CC(=O)Nc1cccc(C(F)(F)F)c1	.	.	.	13µM*	?
O=c1c2ccccc2nc(/C=C/c2cccc(Br)c2)n1CCCO	?	?	-85*	13µM*	?
Cc1cccc(NS(=O)(=O)c2ccc(-n3cccn3)cc2)c1C	-21%	-6%	-7	7.3µM*	13µM*
COCC(C)NC(=O)c1cnn2c(C(F)F)cc(-c3ccccc3)nc12 (configuration not stated)	.	.	.	?	-21%
Cc1cc(Cl)ccc1NS(=O)(=O)c1ccc2c(c1)CCN2S(C)(=O)=O	.	.	.	21µM*	?

Screens (PubChem)
